p47phox inh – p47phox (human) inhibition; inhibition, % at 24.7 µM; P14598; 220,000 tested, 0.53% active; p47phox/p22phox peptide binding, fluorescence polarization, 2 h; AID 1274
Target sequence (P14598 whole entry, looked up): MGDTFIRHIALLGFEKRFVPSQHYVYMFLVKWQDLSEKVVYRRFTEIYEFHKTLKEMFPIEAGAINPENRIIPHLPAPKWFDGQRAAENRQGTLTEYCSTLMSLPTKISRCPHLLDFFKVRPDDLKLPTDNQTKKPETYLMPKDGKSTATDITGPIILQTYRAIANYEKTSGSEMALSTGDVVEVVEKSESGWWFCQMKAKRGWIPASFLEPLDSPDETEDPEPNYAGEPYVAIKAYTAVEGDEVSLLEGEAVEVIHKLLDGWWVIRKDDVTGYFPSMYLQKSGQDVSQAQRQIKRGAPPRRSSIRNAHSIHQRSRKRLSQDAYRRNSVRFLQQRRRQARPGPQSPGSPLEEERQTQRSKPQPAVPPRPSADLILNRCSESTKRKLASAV
eIF4E 4G PPI – inhibitors of eIF4E and eIF4G interaction in translation initiation; AID 782; P63073+Q04637; inhibition, % at 21.7 µM; TR-FRET eIF4E-eIF4GI(517-606) binding, 2 h; 220,000 tested, 0.37% active
Mcl1-Noxa inh – disrupts binding of human Mcl-1 to Noxa peptide; Q07820; TR-FRET Mcl-1/Noxa peptide binding, 2 h; inhibition, % at 21.7 µM; 220,000 tested, 1.5% active;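 active = compounds that cut the protein-peptide binding signal by more than 50% relative to plate controls in a single-dose test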;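 note: His-tagged Mcl-1 with rhodamine Noxa BH3 peptide and terbium anti-His antibody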
14-3-3 Bad PPI – disrupts binding of bovine 14-3-3 zeta to phospho-Bad peptide | P63103 | TR-FRET 14-3-3zeta/Dy647-pBad peptide displacement, 1 h | inhibition, % at 21.7 µM | 220,000 tested, 0.71% active | AID 781;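 active = inhibition above about 70%, limit read from the data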
Target sequence (P63103 whole entry, looked up): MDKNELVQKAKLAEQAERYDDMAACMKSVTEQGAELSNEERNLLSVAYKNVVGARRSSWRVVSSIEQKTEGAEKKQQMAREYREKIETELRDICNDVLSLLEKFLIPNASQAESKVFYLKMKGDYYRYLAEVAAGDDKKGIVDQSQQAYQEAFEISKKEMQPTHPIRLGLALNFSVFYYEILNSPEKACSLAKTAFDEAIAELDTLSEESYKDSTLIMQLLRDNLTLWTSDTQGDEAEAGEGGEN
Mcl1-Bid inh – Mcl-1/Bid interaction inhibition. inhibition, % at 21.7 µM. TR-FRET Mcl-1/Bid-Dy647 peptide binding, 1536-well. 220,000 tested, 0.97% active. AID 1021. Q07820;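 active = compounds that cut the binding signal by more than half at the single screening dose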;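 note: His-tagged Mcl-1 with europium anti-His antibody binding Bid BH3 peptide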
Bim-Mcl-1 – inhibitors of Bim-Mcl-1 interaction, human; Bead-based flow cytometry, Bim peptide-Mcl-1 binding; inhibition, % at 10 µM; 190,000 tested, 0.1% active; AID 1009; in the data active = inhibition above about 40%
Of the large screens only hits and unclear results are named; the others gave an inactive call; [ ] = another dose, or the depositor's remark. The list is not random: actives were taken first. Their share in the collection is about 3.3%.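 Rule for the calls, unless noted: active = inhibition above about 30% (limit read from the data); inactive = the rest.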

S=C(Nc1ccccc1Cl)N(Cc1cccnc1)Cc1ccco1	none
O=C(O)C1Cc2ccccc2CN1S(=O)(=O)/C=C/c1ccccc1 (centres undefined)	14-3-3 Bad PPI 85.6
CCC(C)NS(=O)(=O)c1ccc(NS(=O)(=O)c2ccc(F)cc2)cc1 (centres undefined)	none
O=C(C1CCC(=O)N1Cc1cccs1)N1CCOCC1 (centres undefined)	none
O=C(NNC(=O)c1ccccc1Cl)c1ccccc1Cl	Mcl1-Bid inh 95 (no result: Bim-Mcl-1)
Cc1nn(Cc2ccccc2)c(C)c1NC(=O)CSc1nc(-c2ccccc2)nc2c1cnn2-c1ccccc1	p47phox inh 32, Mcl1-Bid inh 80
Cc1ccc(C)c(NC2=CC(=O)CC(C)(C)C2)c1C#N	14-3-3 Bad PPI 76
CCOC(=O)CSc1n[nH]c(=S)s1	none (no result: Bim-Mcl-1)
O=C(N/N=C/c1ccc(N2CCOCC2)s1)c1ccccc1Br	none
O=C(Nc1ccc(CN2CCCCC2)cc1)c1sc2ccccc2c1Cl	none (no result: Bim-Mcl-1)
Cc1cc(C2N=C(N)Nc3nc4ccccc4n32)c(C)n1-c1ccccc1Cl (centres undefined)	p47phox inh 41
CCCNC(=S)NCCN1CCCCC1	14-3-3 Bad PPI 72.6
COc1cc(C(CCN2CCCCC2)c2c(OC)cc(OC)c3c(C)cc(=O)oc23)cc(OC)c1OC (centres undefined)	none (no result: Bim-Mcl-1)
COc1ccc(N2CCN(c3oc(-c4ccccc4OC)nc3C#N)CC2)cc1	p47phox inh 54
COc1ccc(/C=C2\CCn3c2nc2cc(C(=O)O)ccc2c3=O)cc1OC	none (no result: Bim-Mcl-1)
CNc1nn(-c2cccc(Cl)c2)nc1N	Mcl1-Bid inh 96
COc1ccc(CCNc2ncnc3c2oc2ccccc23)cc1OC	14-3-3 Bad PPI 85
CC1=NOC(=O)/C1=C\c1ccc(-c2cc(Cl)ccc2Cl)o1	Mcl1-Noxa inh 53
Cc1cccc(NC(=O)CSc2nnc(-c3ccco3)c(-c3ccco3)n2)c1C	Mcl1-Noxa inh 95
O=C(/C=C/c1ccc(Br)cc1)N1CCN(c2cccc(C(F)(F)F)c2)CC1	Mcl1-Bid inh 61
CCC(=O)Nc1cccc(NC(=O)c2cccc([N+](=O)[O-])c2)c1	none
COC(=O)[C@H](Cc1ccccc1)NC(=O)O[C@@H]1C(=O)c2cc(Br)ccc2O[C@H]1c1cccc(OC)c1	none
COc1cc(/C=N/Nc2ccc(C(F)(F)F)cn2)cc(OC)c1O	Mcl1-Noxa inh 56.8
Clc1ccc(OCCOCCN2CCCCC2)c(Br)c1	Mcl1-Bid inh 62.4
COCCCN1C(=O)C(=O)/C(=C(/O)c2ccc(OC)cc2)C1c1cccc(OC)c1 (centres undefined)	Mcl1-Noxa inh 64
CC(C)N(Cc1nc(-c2ccccc2)no1)C(=O)c1ccc(Cl)cc1	p47phox inh 58.7
CC/C=C/C(=O)N1CC2(CC(c3cccc(NC(=O)COc4ccc(Cl)cc4)c3)=NO2)C[C@H]1C(N)=O (some centres undefined)	none (no result: Bim-Mcl-1)
Cc1ccc(-c2nnc(-c3ccccc3)o2)cc1	none
Cc1ccc(-c2nc(N)s[n+]2-c2ccccc2)cc1	p47phox inh 93
O=C(Nc1ccc(SC(F)(F)F)cc1)c1ccccn1	none
COc1ccc2c(c1)c(=O)oc1cc(OCC(=O)N3CCc4ccccc4C3)ccc12	Mcl1-Noxa inh 58, Mcl1-Bid inh 53
Cc1cc(C(=O)CN2C(=O)NC(CC(C)C)C2=O)c(C)n1-c1ccccc1F (centres undefined)	none
CCCCn1c(SCc2nc(N)nc(N3CCCCC3)n2)nc2c1c(=O)n(C)c(=O)n2C	none
O=S(=O)(c1ccccc1)N1CCN(c2ccnc3cc(Cl)ccc23)CC1	14-3-3 Bad PPI 70.7
Cc1cc(=O)oc2cc(OC(C)C(=O)N3CCOCC3)ccc12 (centres undefined)	none
CCCc1ccc(OCc2nc(-c3ccc(NC(=O)c4cccs4)cc3)no2)cc1	none
O=Cc1ccccc1-n1cncn1	none
Cc1ccc(Nc2nc(N)nc(CSC(=S)N3CCOCC3)n2)cc1	none
COC(=O)CC/C(O)=C1\C(=O)CC(C)(C)CC1=NCc1nc2ccccc2[nH]1	none
CCN(CC)c1ccc(CNc2nc3ccccc3n2CCN2CCCCC2)cc1	none
Cc1oc(-c2ccccc2)cc1C(=O)Nc1cccc(/C=C\C(=O)O)c1	none
COc1ccc(-c2noc(-c3cccs3)n2)cc1OC	Mcl1-Bid inh 58 (no result: Bim-Mcl-1)
CO/N=C1\CCn2c1c(C)c1ccccc12	14-3-3 Bad PPI 71 (no result: Bim-Mcl-1)
COc1ccc(-c2noc(CSc3nc(N)c(-c4ccccc4)c(=O)[nH]3)n2)cc1OC	eIF4E 4G PPI 46[fluorescence artefact?]
Cc1ccc(C(C)C)c(OCc2n[nH]c(=S)o2)c1	none
Cc1cc(N/N=C/c2ccc(O)cc2)nc(NS(=O)(=O)c2ccccc2)n1	Mcl1-Noxa inh 53
CC(C)Sc1cc(N2CCOCC2)nc(-c2ccc(Cl)cc2)n1	none
Cc1ccc(C#CC[N+]2(C)CCCCC2)cc1	none (no result: Bim-Mcl-1)
CNC(=O)COC(=O)c1cc(-c2ccco2)nc2ccccc12	eIF4E 4G PPI 38, Mcl1-Noxa inh 76 (no result: Bim-Mcl-1)
CCc1ccc(N2C(=O)CC(Cn3nc(C)cc3C)C2=O)cc1 (centres undefined)	none (no result: Bim-Mcl-1)
CCN(CC)C(=O)Cn1c(=O)n(CCCC(=O)NCc2ccccc2)c(=O)c2sccc21	none
CSCC[C@@H](Nc1nc(-c2ccccc2)nc2c1oc1ccccc12)C(=O)O	Mcl1-Bid inh 60
O=C(CN1CCN(c2cccc(C(F)(F)F)c2)CC1)Nc1cccc(C(F)(F)F)c1	14-3-3 Bad PPI 74
COc1cc(-c2noc(-c3cccs3)n2)cc(OC)c1OC	none
O=C(Nc1cccc([N+](=O)[O-])c1)c1cccc(C(=O)Nc2cccc([N+](=O)[O-])c2)c1	p47phox inh 40.8, eIF4E 4G PPI 35.2, Mcl1-Noxa inh 61.5, Mcl1-Bid inh 52.9 (no result: Bim-Mcl-1)
CC(C)(C)c1cc(C(=O)NNC(=O)c2ccc(Cl)cc2)no1	none (no result: Bim-Mcl-1)
CCCCn1c(NCc2ccc3c(c2)OCO3)nc2ccccc21	Mcl1-Noxa inh 66
CCN(CC)S(=O)(=O)c1cccc(C(=O)N[C@H](C(=O)NCc2ccccc2F)C(C)C)c1	none
CSc1ccccc1NC(=O)CN(C1CCCCC1)S(C)(=O)=O	none
Cc1ccc(Nc2nnc(SCC(=O)NC3CCS(=O)(=O)C3)s2)c(C)c1 (centres undefined)	none
CO/N=C/NC(=O)c1ccc([N+](=O)[O-])c(CS(=O)(=O)c2ccc(Cl)cc2)c1	Mcl1-Noxa inh 65.5
CCn1cc(Br)c(C(=O)N2CCN(c3ccccc3)CC2)n1	14-3-3 Bad PPI 71.9
COc1ccc(OC)c(/C=N/NC(=O)CSc2cc(C)nc3c(OC)cccc23)c1	14-3-3 Bad PPI 86
CCN(CC)CCNC(=O)c1[nH]c2ccc(OCc3ccccc3)cc2c1C	none
CNC(=O)CSc1nnc(-c2ccccc2F)n1CCc1ccccc1	none (no result: Bim-Mcl-1)
O=C(CCc1ccc(O)cc1)N/N=C/c1coc2ccccc2c1=O	none (no result: Bim-Mcl-1)
CC(C)NCC(=O)Nc1c2c(nc3ccccc13)CCC2	eIF4E 4G PPI 31 (no result: Bim-Mcl-1)

Source: PubChem (several laboratories)
